HSF-1 act: increases HSF-1 driven luciferase reporter signal; NIH3T3-HGL HSF-1 luciferase reporter, MG132, 8 h; 100% = twice DMSO control signal; activation, % at 9 µM; actives 1.7% (n = 300,000); AID 504408;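 active = mean replicate activation of at least 50% with a set share of replicates each reaching 50%; inconclusive = only one of those two conditions met; inactive = mean below 50% and too few replicates reaching it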;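 also: 0% = median of the neutral control wells and 100% = twice that signal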
TWEAK-Fn14 inh: inhibitors of TWEAK-Fn14 interaction signaling. actives 2% (n = 360,000). AID 1159606. inhibition, % at 10 µM. TWEAK-stimulated Fn14 reporter cells, luciferase luminescence, 8 h; in the data active = inhibition above about 50%
TROY NFkB inh: inhibitors of TROY-dependent NF-kB signaling; Q293 LMP1-TROYcd NF-kB luciferase reporter, 4 h; inhibition, % at 10 µM; actives 0.98% (n = 360,000);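 active = compounds whose plate-normalised and pattern-corrected inhibition of the luciferase reporter signal at the single screening dose is 50% or more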
HSP90 inh: HSP90 refolding inhibition in rabbit reticulocyte lysate; luciferase refolding luminescence, 3 h; inhibition, % at 5.6 µM; actives 0.91% (n = 290,000); AID 1789;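 active = inhibition above the screen-wide mean plus 3 SD, computed separately per campaign, cut at about 16% in these data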;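 also: 0% = DMSO wells and 100% = 60 µM geldanamycin wells; inhibitors lower the luminescence because luciferase stays unfolded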
EBV LMP1 NFkB: reduces LMP1-driven NF-kappaB luciferase signal; LMP1-induced NF-kappaB luciferase reporter cells, luminescence; inhibition, % at 12.5 µM; actives 0.69% (n = 350,000); in the data active = inhibition above about 41%; inconclusive = no clear call, values can overlap the other calls;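 also: 0% = neutral control wells and 100% = reference inhibitor control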
HSF1 inh: HSF1 inhibition; NIH3T3-HGL HSE-luciferase, MG132-induced, luminescence 8 h; stronger effect = lower value; activity change, negative = inhibition, % at 7.5 µM (by protocol); actives 0.77% (n = 300,000);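 active = more than half of replicate wells show activity change below -50%, luminescence cut by over half; inconclusive = some wells, but at most half, below -50%; inactive = no replicate well below -50%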;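 also: luciferase reports HSF-1 transcriptional activity via heat shock element; 0% = median of DMSO wells and -100% = zero luminescence signal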
Active calls of the source: *; ? = inconclusive; . = not tested or not shown; ! = a repeat was not active. Shown are actives, neighbours in structure and some others; about 4.7% of the full set was active somewhere.

SMILES	HSF-1 act	TWEAK-Fn14 inh	TROY NFkB inh	HSP90 inh	EBV LMP1 NFkB	HSF1 inh
O=C(Nc1ccc(N2CCN(C(=O)c3ccccc3)CC2)cc1)c1ccc([N+](=O)[O-])o1	111*	3	9	-2	-19	89
CCOc1ccc2nc(N3CCC(C(=O)N4CCN(c5ccccn5)CC4)CC3)sc2c1	-1	51*	25	4	18	2
Cc1nn2cc(-c3ccc(Cl)cc3)nc2s1	36	63*	-5	5	-12	22
CC(=O)NCCCOc1ccc([N+](=O)[O-])cc1Cl	56*	2	-37	-1	-2	10
COc1cc(/C=C2/SC(=S)N(Cc3ccccc3)C2=O)ccc1OCC(=O)O	15	-39	-12	2	47*	14
Cc1cc2nc(C3CCCCC3)c(Cc3ccccc3)n2c(C)c1Br	.	-10	-2	.	.	.
Cc1cc(C)cc(NC(=O)CCCCCN2C(=O)[C@@H]3Cc4ccccc4CN3C2=O)c1	4	55*	-6	1	2	2
CC(C)CNS(=O)(=O)c1ccc(CCC(=O)Nc2ccc3c(c2)OCO3)cc1	-18	4	-21	17*	4	2
Nc1ccn([C@@H]2O[C@H](C(=O)N(CCC3=CCCCC3)CC3CC3)[C@@H](O)[C@H]2O)c(=O)n1	.	3	12	.	.	.
O=C1c2ccccc2C(c2nnnn2-c2ccc3c(c2)OCCO3)N1Cc1ccc(F)cc1 (stereo not given)	.	9	1	.	.	.
Cc1ccc(C)c(NC(=O)c2ccccc2NS(=O)(=O)c2cc([N+](=O)[O-])ccc2C)c1	21	58*	55*	3	31	9
O=C(O)c1cc(=S)nc[nH]1	.	1	-9	.	-3	.
COC(=O)c1ccc(=O)n(Cc2ccco2)c1	3	-15	13	0	0	-6
O=C(O)c1cc2nccc(-c3ccco3)n2n1	-8	16	-14	-4	-9	3
O=C(CCCl)Nc1nc2c(s1)CCc1ccccc1-2	175*	3	-21	-2	-16	146
Nc1ccccc1S(=O)(=O)NC1=NCCCCC1	-1	104*	-15	-3	3	-7
O=C(C1CC(=O)N(c2ccc3c(c2)OCCO3)C1)N1CCN(S(=O)(=O)c2cccc(F)c2)CC1 (stereo not given)	.	18	1	.	-1	.
O=S(=O)(NCc1ccc(C(F)(F)F)cc1)c1ccc(-n2cnnn2)cc1	-93	-11	-12	1	0	-90*
O=C(CC[C@H]1O[C@@H](n2cnc3c(NC(=O)c4ccccc4)ncnc32)[C@H](O)[C@@H]1O)NCCCN1CCOCC1	.	15	-4	.	.	.
O=C(CBr)c1ccc([N+](=O)[O-])c(CS(=O)(=O)c2ccc(Cl)cc2)c1	60*	3	4	8	-18	53
C[C@H]1COc2cc(N(C)CCO)ccc2S(=O)(=O)N1	.	1	-12	.	.	.
Nc1ccn([C@@H]2O[C@H](C(=O)Nc3ccc(Oc4ccccc4)nc3)[C@@H](O)[C@H]2O)c(=O)n1	.	14	-1	.	.	.
Cc1nnc(SCC(=O)Nc2ccc(-c3nc4ccccc4s3)cc2)s1	17	77*	55*	-6	11	27
CCOC(=O)[C@]12CCC=C1N(Cc1ccco1)C(=O)[C@H](CC(=O)NCc1cccc3ccccc13)C2	.	2	-1	.	.	.
CCN(CC(O)CON=C1c2ccccc2-c2ccccc21)S(=O)(=O)c1ccc(Cl)cc1 (stereo not given)	45	63*	13	0	-5	12
SMILES	HSF-1 act	TWEAK-Fn14 inh	TROY NFkB inh	HSP90 inh	EBV LMP1 NFkB	HSF1 inh
O=C(c1cccs1)c1ccccc1Cc1cccs1	.	92*	-24	.	0	.
Fc1ccccc1N1CCN(Cc2nc(-c3ccccc3)no2)CC1	-13	5	-9	0	-11	-3
CCCc1c(O)c2ccccc2[nH]c1=O	-10	80*	.	-1	-4	-2
O=C(OCc1cc2ccccc2[nH]c1=O)C1CCCCC1	2	-5	-13	-2	3	3
COCC(=O)Nc1nc2ccc(C)cc2s1	39	23	-17	17*	4	19
CC(C)(C)NC(=O)CN(Cc1ccccc1)S(=O)(=O)c1ccccc1	-9	54*	4	-1	0	-2
O=C(/C=C/[C@H]1O[C@@H](n2ccc(=O)[nH]c2=O)[C@H](O)[C@@H]1O)NCc1ccccc1	.	9	-5	.	.	.
CCOc1cc2c(C#N)c(N3CCCC3)nc(N)c2c(N)n1	-50	-7	-12	.	1	-36
O=C(Nc1ccc(-c2nc3ccccc3[nH]2)cc1)C1CCCO1 (stereo not given)	22	73*	33	16	3	-3
CN(C)C(=O)c1cc([N+](=O)[O-])cc([N+](=O)[O-])c1N(C)C	-13	107*	9	-5	2	0
Cc1cn2c(nc(=O)c3cccnc32)s1	-78	16	-5	6	-36	-75*
CCC1(C)Cc2c(sc(NC(=S)NC(=O)c3ccccc3)c2C#N)CO1 (stereo not given)	8	-12	1	2	-5	7
COCC#Cc1ccc2c(c1)O[C@@H](CN(C)S(=O)(=O)c1cccc(F)c1)[C@@H](C)CN([C@H](C)CO)S2(=O)=O	.	2	7	.	-6	.
COCCNC(=O)C1(C)Cc2c(-c3cccc(C(F)(F)F)c3)ccnc2O1 (stereo not given)	.	6	19	.	.	.
COC(=O)C1=C(C)NC(C)=C([N+](=O)[O-])C1c1ccccc1C(F)(F)F (stereo not given)	8	2	-9	-1	55*!	2
CCN(CC)C(=O)C1=C(C)N(Cc2ccc(C(C)(C)C)cc2)C(=O)C(CC(=O)NCc2cccs2)C1 (stereo not given)	.	16	5	.	2	.
CCc1ccc(C#CC2=CC(=O)CC(C)(C)C2)cc1	.	21	-59	.	-33	.
CC(=O)Nc1ccc(NC(=O)COc2ccc(Cl)cc2Cl)cc1	0	-4	-26	1	0	8
C(=C/c1ccnc2nc(SC/C=C/c3ccccc3)nn12)/c1ccccc1	101*	13	-12	4	-7	61
Cc1cc2nc(N3C(=O)CNC3=S)sc2cc1C	49	90*	63*	3	2	20
O=[N+]([O-])c1cccc(CSc2nc3ccccc3[nH]2)c1	24	-10	-60	-6	-8	4
COc1ccc(C(O)c2nc(-c3ccccc3)cs2)cc1 (stereo not given)	.	-12	-17	.	.	.
Cn1ccc2c(-c3ccc(C(=O)O)cc3)cc3c(c21)C1CCC3O1 (stereo not given)	.	-6	-5	.	.	.

High-throughput results deposited in PubChem by several laboratories.
